High-throughput results deposited in PubChem by Broad Institute.
Shown are actives, neighbours in structure and some others; about 3% of the full set was active somewhere.
esBAF inh – SWI/SNF esBAF complex inhibition. AID 602393. mouse ES cells, Bmi1-luciferase knock-in reporter, 24 h; 100% = twice the neutral-well signal. 2% of 350,000 active. reporter increase, % at 12.5 µM; in the data active = activation above about 40%; inconclusive = no clear call, values can overlap the other calls;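 also: 0% = median of the plate's neutral control wells and 100% = double that signal; a rise in the Bmi1 reporter signal indicates esBAF inhibition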
N-glyco inh – blocks N-linked glycosylation in D54 reporter cells; D54 ERlucT glycosylation luciferase reporter, 24 h; percent of 100 nM tunicamycin response; AID 588692; 0.23% of 360,000 active; reporter increase, % at 12.5 µM;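 active = mean luciferase reporter signal, scaled so untreated is 0 and the glycosylation-blocking control 100, at or above a set limit in every replicate; inconclusive = mean reaches the limit but not every replicate does; inactive = mean below the limit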;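 also: luciferase carries N-glycosylation sites so blocking glycosylation raises the light; 0% = median of neutral control wells and 100% = median of 100 nM tunicamycin wells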
Wnt act – Wnt/beta-catenin pathway activation; Wnt/beta-catenin reporter cell assay, activator, plate reader; 1.2% of 300,000 active; activation, % at 9.35 µM; in the data active = activation above about 30%, passing the limit was not always enough; inconclusive = no clear call, values can overlap the other calls;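 also: 0% = neutral control wells and 100% = positive control wells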
PfHsp90 yeast 2 – inhibits growth of yeast expressing Plasmodium falciparum Hsp90; S. cerevisiae expressing PfHsp90, BacTiter-Glo ATP, 48 h; yeast lacking PDR1 and PDR3 efflux regulators; inhibition, % at 9.4 µM; 0.32% of 310,000 active;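 active = every replicate shows inhibition above about 80%, whatever the replicate mean, limit read from the data; inconclusive = mean inhibition reaches the set limit but some replicate falls short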;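 also: 0% = DMSO neutral controls and 100% = 20 µM radicicol positive controls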
MITF TRPM1 HTS – MITF TRPM1 promoter activation in melanoma cells; SK-MEL-5 TRPM1-promoter luciferase, 24 h; % of positive control, neutral wells = 0; activation, % at 12.5 µM; 0.75% of 300,000 active; AID 588334;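 active = mean activation of at least 80% with every replicate also reaching 80%; inconclusive = mean reaches 80% but some replicate falls short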;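 also: 0% = neutral control wells and 100% = parthenolide positive control wells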
Vif inh – inhibitors of HIV Vif; HEK293T cells, Vif self-association by quenched fluorescence, imaging, 24 h; AID 602346; 0.35% of 340,000 active; inhibition, % at 7.49 µM; in the data active = inhibition above about 50%, passing the limit was not always enough; inconclusive = no clear call, values can overlap the other calls; inactive = below about 31%
* marks the source's active call; other numbers are inactive results; ? = inconclusive; . = no result given.

SMILES	esBAF inh	N-glyco inh	Wnt act	PfHsp90 yeast 2	MITF TRPM1 HTS	Vif inh
CCOc1ccc(NC(=O)CN(C)C(=O)c2cc(-c3ccncc3)nc3ccccc23)cc1OCC	5	0	0	-52	-12	15
Cc1occc1C(=O)O/N=C(\N)c1ccc(Cl)cc1	64*	2	63*	-14	.	-4
CCCC(=O)N1CCC1(C)C(=O)Nc1ccccc1-c1ccccc1 (stereo not drawn)	-5	2	-6	.	.	.
COc1ccccc1CC(NC(C)=O)C(=O)NC1CCN(C(=O)Nc2ccccc2C)CC1 (stereo not drawn)	0	-2	0	11	-9	-11
COc1ccc2nc(N3CCC(O)CC3)c(C#N)cc2c1	23	2	11	13	43	.
c1cc(-c2ccc(N3CCOCC3)cc2)n2ccnc2c1	57*	3	26	.	.	-3
O=C(CN1CCN(Cc2cccc(Cl)c2)C1=O)NCc1cccs1	3	-3	-4	11	-9	18
Cc1ccc(Nc2cc(C)nc(-c3ccccc3O)n2)cc1	53*	-8	42*	.	.	-7
Cc1ccc2cc(C#N)c(N3CCCN(C(=O)C4CCCO4)CC3)nc2c1 (stereo not drawn)	-3	3	.	-2	.	-2
Cc1ccc(C(=O)Nc2sc3c(c2C#N)CCCCC3)cc1C	.	.	.	-3	119*	.
CC(=O)COc1ccc2c(C)c(C)c(=O)oc2c1	11	2	4	-5	.	6
CCOc1cccc(C(=O)Nc2cccc(-c3nnc(-c4ccc(C)cc4)o3)c2)c1	-3	99*	.	-6	-81	.
CC1=NN(C(N)=S)C(=O)C1N=Nc1ccc([N+](=O)[O-])cc1 (stereo not drawn)	76*	1	.	-11	48	4
CCOC(=O)c1c(NC(C)=O)sc2c1CCC(C=O)=C2Sc1ccccc1	3	32*	-11	-8	-10	-3
Cc1cccc(N2CCN(C(=O)Cn3nc(C)n4cccc4c3=O)CC2C)c1 (stereo not drawn)	-4	-2	-2	3	11	.
c1ccc(COc2ccc(-c3csnn3)cc2)cc1	47*	-3	.	9	94*	6
COc1ccc2cc(C[C@@H]3CC[C@@H](CO)O3)ccc2c1	67*	-2	21	8	118*	-5
CCN(CC)C(=O)[C@H]1C[C@H](CC(=O)NCc2ccc(OC)c(OC)c2)C(=O)N2CCc3c([nH]c4cc(CCC(=O)N(C)C)ccc34)[C@]12C	-16	1	-1	-29	-1	3
CN(C)S(=O)(=O)c1ccc(C(=O)NCCSc2ccccc2)cc1	53*	-3	.	-2	41	0
COc1ccc(-c2csc(N(CC3CCCO3)C(=O)c3ccc(C)cc3)n2)cc1 (stereo not drawn)	-34	-9	38*	-29	.	-5
CC1=C/C(=N\OS(=O)(=O)c2ccccc2)C(C(C)C)=CC1=O	.	25	.	104*	-6	10
O=C(O)Cn1cc(/C=N/Nc2ccc([N+](=O)[O-])cn2)c2ccccc21	5	0	-2	2	-22	-11
O=C(Nc1cccc(-n2cnnn2)c1)c1ccoc1COc1ccc(Cl)cc1	4	-3	-4	-14	7	-5
O=C1C(=O)c2cccnc2-c2ncccc21	.	-18	-3	.	.	78*
O=C(/C=C\c1ccco1)Nc1cc([N+](=O)[O-])ccc1F	.	5	.	13	-56	64*
SMILES	esBAF inh	N-glyco inh	Wnt act	PfHsp90 yeast 2	MITF TRPM1 HTS	Vif inh
CC(=O)c1c(C)[nH]c(C(=O)Nc2ccc(C)c(C)c2)c1C	85*	-4	55*	.	.	-4
O=C(Nc1ccc(-c2csc(Nc3cccc(C(F)(F)F)c3)n2)cc1)c1ccccc1	0	-11	-9	-3	-17	-11
CN1C(=O)C2(Oc3ccccc3C3CC(c4ccccc4)=NN32)c2ccccc21 (stereo not drawn)	95*	-2	.	-20	40	-7
Cc1ccc(SCn2nnc3ccccc3c2=O)c(C)c1	.	-2	27	6	110*	0
CCOc1ccc(S(=O)(=O)n2cnc3ccccc32)cc1	-5	0	1	-17	.	1
Cc1cc2nn(-c3ccc(Cl)cc3)nc2cc1N	.	-16	33*	-4	23	1
CC(CC(=O)Nc1ccccc1)NCCCN1CCCC1=O (stereo not drawn)	.	1	1	5	-2	6
CC(=O)c1ccc(NC(=O)c2ccn(C(=O)OCC(C)C)n2)cc1	.	-6	53*	-3	18	-8
COc1ccc(C)c2sc(=NC(=O)C(C)C)n(C)c12	-6	5	0	-5	.	12
COc1cc(F)ccc1-c1csc(C(NC(C)=O)c2ccccc2)n1 (stereo not drawn)	-5	50*	-4	.	.	4
